This is a sample that favours compounds with a hit; in the whole collection about 2.9% have one here.
Fam108B inh = Fam108B inhibition, counter-screen for RBBP9 inhibitors | recombinant Fam108B, FP-Rh probe fluorescence polarization | inhibition, % at 9.51 µM | 0.33% of 300,000 active | AID 1947;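 active = inhibition above the screen mean inhibition plus 3 SD, computed separately per campaign, cut at about 18% in these data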;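 note: inhibitors lower polarization as less probe binds the enzyme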
PAFAH1B2 FP inh = PAFAH1B2 (human) inhibition; recombinant PAFAH1B2, FP-rhodamine activity probe, fluorescence polarization; P68402; inhibition, % at 3.39 µM; 1.2% of 340,000 active;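 active = inhibition above the mean of all tested compounds plus 3 SD, cut at about 24% in these data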;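 note: 0% = enzyme with DMSO and 100% = wells lacking PAFAH1B2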
pPAFAH FP inh = pPAFAH (human) enzyme inhibition; recombinant pPAFAH, FP-rhodamine probe fluorescence polarization; 1.5% of 330,000 active; inhibition, % at 3.39 µM;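 active = inhibition above the mean inhibition across the screen plus 3 SD, cut at about 25% in these data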;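 note: inhibitors block binding of the rhodamine activity-based probe so polarization drops; 0% = enzyme with DMSO and 100% = wells lacking pPAFAH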
PAFAH2 inh = PAFAH2 (human) inhibition; Q99487; recombinant PAFAH2, FP-rhodamine activity probe, fluorescence polarization; inhibition, % at 3.39 µM; 0.99% of 340,000 active; AID 492956;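 active = inhibition above the mean over all tested compounds plus 3 SD, cut at about 30% in these data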;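 note: inhibitors block probe labeling of enzyme so polarization drops; 0% = enzyme with DMSO and 100% = wells lacking PAFAH2 protein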
PME-1 inh = blocks human protein phosphatase methylesterase 1. AID 2130. inhibition, % at 5.9 µM. recombinant PME-1, FP-Rh probe fluorescence polarization. 0.53% of 320,000 active. Q9Y570;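 active = inhibition above the campaign mean of all compounds plus 3 SD, cut at about 26% in these data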;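 note: competitive labeling of PME-1 active site by serine hydrolase directed probe; 0% = PME-1 with DMSO and 100% = wells lacking PME-1 enzyme; inhibitors block probe labeling so polarization falls and inhibition rises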
Target sequence (Q9Y570 whole entry, looked up): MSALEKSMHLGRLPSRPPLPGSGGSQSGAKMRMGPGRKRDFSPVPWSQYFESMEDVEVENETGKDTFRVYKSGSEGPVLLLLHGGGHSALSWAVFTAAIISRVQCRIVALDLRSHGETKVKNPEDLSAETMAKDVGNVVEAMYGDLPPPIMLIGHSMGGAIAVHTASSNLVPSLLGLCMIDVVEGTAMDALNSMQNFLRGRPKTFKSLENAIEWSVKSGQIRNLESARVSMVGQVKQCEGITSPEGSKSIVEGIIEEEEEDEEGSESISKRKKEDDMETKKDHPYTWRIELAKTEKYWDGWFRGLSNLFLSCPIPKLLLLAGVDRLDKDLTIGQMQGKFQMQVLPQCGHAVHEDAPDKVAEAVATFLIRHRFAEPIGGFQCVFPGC
PAFAH1B3 FP inh = inhibitors of human PAFAH1B3; recombinant PAFAH1B3, FP-rhodamine probe, fluorescence polarization; 0.28% of 340,000 active; Q15102; AID 492972; inhibition, % at 3.39 µM;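 active = inhibition above the screen-wide average of all tested compounds plus 3 SD, cut at about 25% in these data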;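 note: 0% = enzyme with DMSO only and 100% = wells lacking PAFAH1B3 protein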
* marks the source's active call; other numbers are inactive results; / = no result given.

SMILES | Fam108B inh | PAFAH1B2 FP inh | pPAFAH FP inh | PAFAH2 inh | PME-1 inh | PAFAH1B3 FP inh
Nc1ccc(N2CCCCCC2)cc1 | 12.9 | / | 29.1* | / | 16.2 | /
O=C(O)CSc1cccc[n+]1[O-] | 1.5 | -1.0 | 0.2 | -4.0 | 5.0 | 4.7
S=C1NCN(CCc2ccccc2)CN1Cc1ccccc1 | 3.9 | 25.7* | -2.8 | 9.5 | -3.4 | 2.4
CCOc1ccc(CN2CCC(n3nccc3NC(=O)c3ccccc3OC)CC2)cc1 | -2.5 | -4.4 | 2.6 | -1.8 | 0.9 | 0.0
N#Cc1c(N)oc(-c2ccco2)c1-c1ccco1 | 2.1 | 4.5 | 21.3 | 16.9 | 7.0 | 2.8
Cc1noc(NS(=O)(=O)c2ccc(NC(=O)CCC3CCCCC3)cc2)c1C | -0.8 | 27.7* | 32.0* | 12.8 | 3.0 | 12.3
CC(C)c1ccc(/C=C2\Oc3c(ccc(O)c3CN3CCN(C)CC3)C2=O)cc1 | 6.7 | 25.2* | 14.3 | 75.7* | -31.5 | 8.2
Cc1cc(C)c2c(=N)c3ccccc3n(CCCCCCCCn3c4ccccc4c(=N)c4c(C)cc(C)nc43)c2n1 | / | 2.1 | / | 3.5 | / | -6.7
COc1cc(/C=C/C(=O)Nc2cccc(S(=O)(=O)NC3=NCCCCC3)c2)ccc1OCC#N | -2.4 | -2.7 | 7.1 | -9.9 | -15.7 | 4.3
O=C(NN=C1CCCC1)c1cc(Cl)cc(Cl)c1O | 14.0 | 0.2 | 33.6* | 7.0 | 10.5 | 14.3
CN(CC(=O)Nc1ccc(C#N)cc1)CC(=O)Nc1ccc(N2CCOCC2)cc1 | 5.7 | 6.4 | 6.6 | 1.2 | 8.4 | 5.0
CCc1ccc2c(c1)c(N=NC1=NC(=O)CS1)c(O)n2CC | 6.3 | 5.8 | 5.7 | 11.7 | 4.9 | 5.0
COc1ccccc1CNC(=S)NCc1ccc(F)cc1 | -5.3 | 3.2 | 3.1 | -3.4 | 0.4 | -5.6
Cn1cnc(S(=O)(=O)N2CCN(c3ccc(Cl)cc3)CC2)c1 | 2.1 | 28.4* | -0.5 | 1.5 | -6.4 | 13.4
O=C(NCCc1ccccc1)c1ccccc1Cl | -6.0 | -4.9 | -4.8 | 2.9 | -9.4 | 9.5
CC(C)(C)OC(=O)N1CCC(C(=O)Nc2cccc(C(=O)NCCCCc3ccccc3)c2)CC1 | / | 6.3 | / | -0.6 | / | 1.2
CC(C)c1ccc(N2C(=O)/C(=C/N(C)C)SC2=S)cc1 | -21.2 | 14.7 | 29.5* | 11.3 | -2.4 | 12.0
CC(Oc1ccc(Cl)cc1)C(=O)NNC(=S)NC(=O)c1ccco1 (stereo not given) | -0.6 | 25.8* | 0.2 | 6.3 | -3.1 | 3.0
Cc1cccc(/C=C2\Sc3ccc(C(=O)N4CCC(C)CC4)cc3N(C)C2=O)c1 | -4.0 | 2.3 | 4.8 | 3.6 | 23.9 | 6.0
CCCCCCN(C(=O)CCCCCN1C(=O)NC(c2ccc(-c3ccccc3)cc2)C(C(=O)OCc2ccccc2)=C1C)C(C(=O)NCCCC)c1ccc(OCC(=O)OC)cc1 (stereo not given) | -6.2 | / | 18.6 | / | 1.0 | /
CC(C)C(NC(=O)C12CC3CC(CC(C3)C1)C2)C(=O)O (stereo not given) | 1.0 | 26.0* | 3.1 | -1.6 | 5.3 | -1.5
CC(C)(C)c1cc(CCC(=O)NCCc2ccccn2)cc(C(C)(C)C)c1O | 3.8 | 2.0 | 0.4 | 0.2 | 4.3 | 6.7
N#Cc1c(NC(=O)c2ccco2)sc2c1CCC2 | 6.2 | 11.3 | 29.9* | -50.1 | 2.1 | 4.3
CCC(C)Nc1nc(N)c([N+](=O)[O-])c(Nc2ccccc2OC)n1 (stereo not given) | -3.6 | 5.7 | 6.6 | 4.6 | 10.8 | 6.8
COc1ccc(C2CC(c3ccccc3)=NN2c2ccc(N)cc2)cc1 (stereo not given) | 8.1 | 6.0 | 25.8* | 5.3 | 1.1 | -1.9
COc1ccc(NC(=O)Nc2ccccc2F)cc1Cl | 0.4 | 3.2 | -0.8 | 8.9 | 16.3 | 3.6
Cc1oc2ccc(NS(=O)(=O)c3ccccc3)cc2c1C(=O)Nc1ccccc1 | -1.8 | 7.9 | 32.7* | 1.4 | -2.2 | 2.8
NS(=O)(=O)c1ccc(NC(=O)COC(=O)c2ccc([N+](=O)[O-])s2)cc1 | 5.4 | 12.4 | 33.3* | 43.3* | 7.7 | 29.9*
O=S(=O)(Nc1ccon1)c1ccc(Br)cc1 | -2.4 | 1.3 | 2.8 | -3.0 | -4.2 | 6.6
